High-throughput results: PubChem, National Center for Advancing Translational Sciences (NCATS)
A selection: hits, their analogues and other compounds. The true share with any hit is near 3.8%.
mIDH1 inhibitor = inhibitors of human mutant IDH1 R132H | IDH1-R132H enzyme, NADPH consumption, diaphorase/resazurin fluorescence | Potency, µM (titrated, usually from 76.6 µM), for the others: top-dose activity change, negative = inhibition, usual class: inhibitors | 0.093% of 390,000 active | AID 602179; also: % is scaled to controls: 0 for no effect and ±100 for the full control effect; nearly all actives have a fitted effect of over 65% in size
Target sequence (O75874 whole entry R132H, stated change not applied): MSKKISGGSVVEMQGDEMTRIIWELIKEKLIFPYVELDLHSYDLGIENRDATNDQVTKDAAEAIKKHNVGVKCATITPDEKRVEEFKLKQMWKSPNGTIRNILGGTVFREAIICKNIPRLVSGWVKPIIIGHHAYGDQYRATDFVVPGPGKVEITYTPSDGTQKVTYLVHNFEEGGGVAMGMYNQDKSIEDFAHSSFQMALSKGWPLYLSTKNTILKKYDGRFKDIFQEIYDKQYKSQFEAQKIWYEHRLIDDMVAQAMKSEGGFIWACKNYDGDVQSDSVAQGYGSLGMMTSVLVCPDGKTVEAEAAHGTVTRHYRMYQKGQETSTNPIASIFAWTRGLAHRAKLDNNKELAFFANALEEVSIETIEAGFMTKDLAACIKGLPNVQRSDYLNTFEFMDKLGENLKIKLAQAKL
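IDH1-R132H (0.5 ug/mL) preincubated 30 min with compound, then NADPH (0.016 mM) and alpha-KG (2 mM) added; 80 min at RT, pH 7.5. Remaining NADPH coupled via diaphorase/resazurin to fluorescence (540/590 nm); concentration-response curves normalized to no-enzyme control.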
A549 viability = counter-screen for Nrf2 inhibitors: cytotoxicity in A549 cells | A549 ARE-Fluc cells, CellTiter-Fluor viability, 18-24 h | Potency, µM (highest dose often 46 µM), inactives show at the highest dose activity change, negative = cytotoxicity, hits mostly inhibitors | 0.16% of 390,000 active | AID 504648; also: % is scaled to controls: 0 for no effect and ±100 for the full control effect
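Cytotoxicity counterscreen: CellTiter-Fluor fluorescence was measured in A549 ARE_Fluc cells after 18-24 h of compound exposure in a concentration series. The subsequent BugLite luminescent read reports ARE-luciferase activity.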
Nrf2 block = inhibitors of Nrf2 signaling. Potency, µM (doses to about 46 µM), without a hit: top-dose activity change, negative = inhibition, hits mostly inhibitors. A549 ARE-Fluc reporter, luciferase luminescence, 18-24 h. 2.1% of 360,000 active; also: % is scaled to controls: 0 for no effect and ±100 for the full control effect; nearly all actives have a fitted effect of over 60% in size
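In this cell-based qHTS, ARE-driven firefly luciferase in A549 cells reports Nrf2 activity; the luminescent signal after BugLite lysis is the measured value, with a prior CellTiter-Fluor read for cell health.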
Nrf2 activator = activates Nrf2 signaling; AREc32 ARE-luciferase reporter (MCF7-derived line), luminescence, 24 h; Potency, µM (highest dose often 46.1 µM), inactives show top-dose activation, actives largely listed as activators; 0.31% of 410,000 active; AID 624171; also: % of control where 0% means no effect; nearly all actives have a fitted effect of over 65% in size
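ARE-driven firefly luciferase activity in AREc32 cells measured after a 24 hr compound exposure at 37 deg C, using Steady-Glo reagent and a 30 min room-temperature hold.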
ELG1 repair inh = ELG1-dependent DNA repair inhibition. HEK293T ELG1-luciferase reporter, luminescence, 16 h; DNA damage induced by 5-fluorouridine. Potency, µM (titrated, usually from 46.1 µM), for inactives: at the highest dose activity change, negative = inhibition, usual class: inhibitors. 2.3% of 330,000 active; also: % is scaled to controls: 0 for no effect and ±100 for the full control effect; nearly all actives have a fitted effect of over 55% in size
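Luminescence from the luciferase reporter, measured 30 min after ONE-Glo reagent at room temperature, was the read-out. Beforehand, 2,000 cells per well were exposed for 16 hr at 37 °C to 5-fluorouridine together with compound or vehicle.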
ELG1 FLuc counter = luciferase inhibition in cell-free luciferin readout for ELG1 hits; shares compounds with ELG1 repair inh; cell-free firefly luciferase luminescence counter-screen, ViewLux; Potency, µM (top dose mostly 46.1 µM), for the others: at the highest dose activity change, negative = inhibition, most hits filed as inhibitors; 3% of 350 active; also: % is scaled to controls: 0 for no effect and ±100 for the full control effect
ELG1-Luc inh = confirmation of human ELG1-dependent DNA repair inhibitors. shares compounds with ELG1 repair inh. HEK293T ELG1-luciferase levels, luminescence; cells co-treated with 5-fluorouridine. Potency, µM (doses to about 46.1 µM), inactives show top-dose activity change, negative = inhibition, most hits filed as inhibitors. 68% of 670 active; also: % is scaled to controls: 0 for no effect and ±100 for the full control effect; nearly all actives have a fitted effect of over 55% in size
ELG1 MMS Luc = inhibits ELG1-dependent repair under MMS stimulation in HEK293T cells. shares compounds with ELG1 repair inh. AID 624249. Potency, µM (highest dose often 46.1 µM), for the others: at the top dose activity change, negative = inhibition, most hits filed as inhibitors. 53% of 670 active. HEK293T luciferase-tagged ELG1 level, MMS stimulated; also: % is scaled to controls: 0 for no effect and ±100 for the full control effect; nearly all actives have a fitted effect of over 60% in size
ELG1 5FU viab = confirmation of ELG1 repair inhibitors: viability with 5FU; shares compounds with ELG1 repair inh; cell viability with 5-FU, ELG1-dependent repair; Potency, µM (top dose mostly 46.1 µM), for inactives: top-dose activity change, negative = viability loss, hits mostly cytotoxic; 670 tested, under 10 active;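 also: ELG1-luc HEK293T cells cotreated with 5-fluorouridine at 10 µM final; viability measured 16 h after compound addition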
ELG1 MMS cell = confirmation of ELG1 repair inhibitors: viability with MMS; shares compounds with ELG1 repair inh; Cell viability with MMS, ELG1-dependent DNA repair; Potency, µM (top dose mostly 46.1 µM), for the others: at the top dose activity change, negative = viability loss, usual class: cytotoxic; 33% of 670 active; AID 624251;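 also: ELG1-luc HEK293T cells co-treated with 10 µM MMS; viability read 16 h after compound addition; % is scaled to controls: 0 for no effect and ±100 for the full control effect; nearly all actives have a fitted effect of over 60% in size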
ELG1 unstim viab = affects unstimulated cell viability, ELG1 hit counter-screen | shares compounds with ELG1 repair inh | cell viability counter-screen, unstimulated, luminescence | Potency, µM (series often up to 45.9 µM), for inactives: top-dose activity change, negative = loss of viability, most hits filed as cytotoxic | 8% of 900 active | AID 624252;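 also: compound exposure lasted 16 hours before reading; % is scaled to controls: 0 for no effect and ±100 for the full control effect; nearly all actives have a fitted effect of over 55% in size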
FLuc biochem = inhibits purified firefly luciferase, counter-screen for ELG1 hits | shares compounds with ELG1 repair inh | purified firefly luciferase, luminescence counter-screen | Potency, µM (doses to about 57.5 µM), inactives show at the highest dose activity, negative = inhibition, most hits filed as inhibitors | 10% of 350 active | AID 624253; also: % is scaled to controls: 0 for no effect and ±100 for the full control effect
* = called active by the depositor; ? = inconclusive; . = not tested or not shown; [ ] = dose if it differs, or a comment. Calls follow the shape of the dose curve; as a rule, active = well fitted curve in the direction sought with a large enough effect; inconclusive = small, poorly fitted or top-dose-only effect, or another doubt; inactive = no such curve, though single readings can be large; an effect the other way counts as inactive or inconclusive. Potency is read from the fitted curve at half-maximal effect.

SMILES	mIDH1 inhibitor	A549 viability	Nrf2 block	Nrf2 activator	ELG1 repair inh	ELG1-Luc inh	ELG1 MMS Luc	ELG1 5FU viab	ELG1 MMS cell	ELG1 unstim viab	others
c1ccc2c(c1)CCN(c1nc(CN3CCOCC3)nc3sc4c(c13)CCCC4)C2	-26.3%	3.6%	-28.2%	-0.5%	10.3µM*	9.97µM*	?	?	-19.3%	-20.4%	ELG1 FLuc counter=-10.5%;FLuc biochem=-1.7%
O=C(OCC(=O)N1CCc2ccccc2C1)c1c(F)cccc1Cl	7.0%	-0.5%	?	11.1%	?	.	.	.	.	-2.7%
CCN(CC)C(=O)c1sc2nc(N3CCOCC3)c3c(c2c1N)CCCC3	6.7%	-5.1%	?	0.3%	6.51µM*	11.2µM*	-13.8%	?	-8.0%	-22.5%	ELG1 FLuc counter=68.7%;FLuc biochem=-8.7%
CC(C)(C)c1ccc(OCc2nc3ccccc3n2CCOc2ccccc2)cc1	3.5%	10.2%	19.4%	0.7%	.	.	.	.	.	.
COc1cccc(CNC(=O)CCn2nc(C)c3c(C)n(-c4ccccc4)nc3c2=O)c1	-15.9%	3.9%	-20.0%	0.8%	.	.	.	.	.	.
Cc1nc2sc3c(NCc4ccco4)ncnc3c2c2c1COC(C)(C)C2	-0.1%	-12.6%	?	0.2%	2.59µM*	3.54µM*	22.3µM*	?	-11.2%	?	ELG1 FLuc counter=-6.7%;FLuc biochem=-3.8%
COc1ccc(CCN2C(=O)C3C4C=CC(C3C2=O)C2C(=O)N(CCc3ccc(OC)c(OC)c3)C(=O)C42)cc1OC (stereo not drawn)	0.4%	-7.8%	?	-0.1%	3.26µM*	?	6.28µM*	-2.8%	4.99µM*	?
Cc1nc(N2CCN(S(=O)(=O)c3ccc(F)cc3)CC2)c2c(C)c(C)sc2n1	0.8%	20.1%	3.7%	-0.2%	0.7%	-10.1%	9.8%	8.7%	-0.9%	-1.4%	ELG1 FLuc counter=24.7%;FLuc biochem=1.5%
Cc1cc(C(=O)NNc2ccc(F)cc2)no1	-0.7%	-9.9%	-17.1%	0.4%	2.91µM*	-4.6%	19.0%	-8.1%	-2.2%	0.5%
CCOC(=O)c1c(NC(=O)C[n+]2ccc(N(C)C)cc2)sc(C)c1C	4.3%	-7.7%	-6.4%	-0.2%	4.11µM*	0.0%	19.1%	-3.4%	-7.9%	?
O=c1[nH]c(=O)n([C@@H]2C[C@H](O)[C@H](CO)O2)cc1C(F)(F)F	.	.	.	.	.	?	-2.9%[23.5 µM]	-2.9%[23.5 µM]	?	8.3%[15.7 µM]	ELG1 FLuc counter=-8.8%[28.2 µM];FLuc biochem=4.8%[35.2 µM]
COc1ccc(Br)cc1CNC(=O)CN1C(=O)CSc2ccc(S(=O)(=O)N3CCOCC3)cc21	-12.1%	23.9%	.	4.0%	.	.	.	.	.	.
O=C(c1ccc(S(=O)(=O)N2CCCCCC2)cc1)N1CCN(Cc2ccccc2)CC1	3.0%	-1.9%	?	-0.2%	?	.	.	.	.	.
COc1ccc(CN(C)C(=O)c2ccc(NS(=O)(=O)c3ccc(F)cc3)cc2)c(OC)c1OC	-0.1%	-3.4%	-27.1%	-0.8%	?	.	.	.	.	.
O=C(C1=C[C@H](c2ccc3c(c2)OCO3)C[C@H](OCCCCO)O1)N1CCN(Cc2ccccc2)CC1	13.4%	3.7%	16.1%	4.1%	7.5%	-35.0%	?	-1.1%	?	-6.2%	ELG1 FLuc counter=-4.3%;FLuc biochem=-5.7%
CN(C)S(=O)(=O)c1cccc(CSCc2cccc(S(=O)(=O)N(C)C)c2)c1	-4.9%	6.0%	6.51µM*	-0.3%	1.3µM*	?	1.12µM*	-13.0%	1.12µM*	?
Cc1noc(C)c1C(=O)OCC(=O)NCc1ccccc1	-12.5%	-5.4%	2.0%	0.3%	-4.3%	.	.	.	.	.
O=C(CSc1ncc(C(F)(F)F)cc1Cl)N1CCN(S(=O)(=O)c2ccc(Cl)cc2)CC1	0.4%	2.9%	?	-0.9%	?	.	.	.	.	.
Cc1cc(N2CCOCC2)n2nc(-c3cccc(F)c3)cc2n1	2.9%	-4.8%	-18.0%	?	-23.4%	.	.	.	.	.
CC(=O)n1cc([C@@H]2C=C(C(=O)N3CCN(Cc4ccc5c(c4)OCO5)CC3)O[C@H](OCCCCO)C2)c2ccccc21	-8.2%	-4.3%	-27.3%	3.9%	18.3µM*	?	7.7%	-5.5%	-15.8%	?	ELG1 FLuc counter=-8.5%;FLuc biochem=-16.3%
COc1cccc(C(=O)N2c3nc(-c4ccco4)nn3C3(CCCCC3)[C@@H]3CCCC[C@@H]32)c1	8.9%	-18.7%	-12.7%	5.5%	.	.	.	.	.	.
Cc1ccc(NC(=O)c2ccc(-c3nn(C)c(=O)c4ccccc34)cc2)cc1	7.3%	-5.7%	?	-0.1%	?	.	.	.	.	.
COCC(C)n1c(C)cc(C(=O)COC(=O)c2cc(=O)[nH]c3ccccc23)c1C (stereo not drawn)	9.1%	3.4%	?	-0.7%	?	.	.	.	.	6.1%
Nc1c(C(=O)Nc2ccccc2Br)sc2nc(-c3cccs3)ccc12	-5.8%	18.7%	5.6%	?	.	.	.	.	.	.
COC(=O)c1ccccc1NC(=O)CCCn1c(C)c2cnn(-c3ccccc3)c(=O)c2c1C	8.5%	2.3%	15.4%	-0.1%	.	.	.	.	.	.
O=C(Nc1ccc(NC(=O)c2ccc(Cl)cc2Cl)cc1)c1cccs1	-3.6%	2.2%	-18.5%	1.8%	-3.2%	.	.	.	.	.
COc1cc(CCC(=O)Nc2ccc(Cl)c(C(F)(F)F)c2)cc(OC)c1OC	1.4%	?	?	-0.4%	?	.	.	.	.	.
Cc1ccc(-n2nc3c(=O)n(CC(=O)NCCc4ccccc4C)nc(C)c3c2C)cc1	-9.0%	4.0%	?	-0.3%	3.66µM*	?	9.96µM*	-13.4%	9.96µM*	?
O=C1CN(C(=O)c2ccccc2)C(c2ccccc2)c2cc(F)ccc2N1 (stereo not drawn)	-4.4%	0.6%	-3.1%	-0.1%	12.5%	.	.	.	.	.
